Shown are actives, neighbours in structure and some others; about 11% of the full set was active somewhere.
ALDH1A1 inh – ALDH1A1 (human) enzyme inhibition; AID 1030; Potency, µM (titrated, usually from 75.3 µM), hits mostly inhibitors; Purified ALDH1A1, NADH fluorescence, propionaldehyde substrate; 220,000 tested, 7.3% active; P00352
Target sequence (P00352 whole entry, looked up): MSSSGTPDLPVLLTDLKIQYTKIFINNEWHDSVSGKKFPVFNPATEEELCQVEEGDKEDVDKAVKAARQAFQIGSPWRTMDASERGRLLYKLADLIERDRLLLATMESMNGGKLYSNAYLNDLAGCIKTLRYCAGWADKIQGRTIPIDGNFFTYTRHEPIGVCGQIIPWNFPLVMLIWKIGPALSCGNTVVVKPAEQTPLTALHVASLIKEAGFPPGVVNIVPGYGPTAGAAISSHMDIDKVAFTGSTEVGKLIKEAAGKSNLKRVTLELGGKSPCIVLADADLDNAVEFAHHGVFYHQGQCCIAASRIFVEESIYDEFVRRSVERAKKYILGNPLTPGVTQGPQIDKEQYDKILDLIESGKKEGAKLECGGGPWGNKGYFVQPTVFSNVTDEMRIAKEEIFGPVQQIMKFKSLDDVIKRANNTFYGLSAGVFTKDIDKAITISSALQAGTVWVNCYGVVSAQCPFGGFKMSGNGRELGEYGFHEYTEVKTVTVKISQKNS
HPGD block – blocks human HPGD enzyme activity; P15428; purified HPGD, NADH fluorescence kinetic, PGE2 substrate; Potency, µM, actives largely listed as inhibitors; 150,000 tested, 4.3% active; AID 894
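NADH formation kinetics: reaction with 30 uM PGE2 and 1 mM NAD+ (final), 20 nM enzyme, Tris-HCl pH 8 with Tween 20, after 15 min compound preincubation at room temperature. Fluorescence change, last versus first of five reads.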
PNC inhibitor – blocks assembly of the perinucleolar compartment. AID 2417. activity change (PNC), negative = inhibition, % at 10 µM. PC3M PTB-GFP, PNC prevalence imaging, 16 h; stronger effect = lower value. 140,000 tested, 3.1% active;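 active = readout at or below -70, meaning at least 70% loss of cells showing the perinucleolar compartment, a nuclear body marking cancer cells; inconclusive = readout between -30 and a set limit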
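Compounds are pinned in duplicate onto adhered PC3M cells stably expressing GFP-tagged PTB and incubated 16 h at 37 C. Cells are then fixed, nuclei stained with Hoechst, and PNC-positive cells counted.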
Of the large screens only hits and unclear results are named; the others gave an inactive call; ! = not active in a repeat. Unless noted, calls come from the whole dose curve; as a rule, active = well fitted inhibition curve with a large enough effect (not every such curve was filed as active); inconclusive = small, poorly fitted or top-dose-only effect, or another doubt; inactive = no such curve, though single readings can be large or run the other way.

CN(c1ccccc1)S(=O)(=O)c1cccc(NC(=O)CC(C)(C)C)c1	none
CC(=O)Nc1cccc(NS(=O)(=O)Cc2ccc(Cl)cc2)c1	ALDH1A1 inh 28.2µM
COc1ccc(CCN(C)CCCC(C#N)(c2cc(OC)c(OC)c(OC)c2)C(C)C)cc1OC (stereo unspecified)	PNC inhibitor -115
O=C(COc1ncnc2sccc12)N1CCN(C(=O)c2ccco2)CC1	none (no result: HPGD block, PNC inhibitor)
CCNC(=O)COC(=O)c1ccc(-n2nc(C)cc2C)cc1	none (no result: HPGD block, PNC inhibitor)
COc1ccccc1NC(=O)CSc1nnnn1Cc1ccccc1	PNC inhibitor inconclusive
CCOC(=O)N1CCN(Cc2nc3c(c(=O)[nH]c(=O)n3C)n2Cc2ccccc2C)CC1	ALDH1A1 inh inconclusive
O=C(c1ccccc1)c1ccccc1C(=O)N1CCOCC1	none
Cc1ccc(C(=O)c2cc([N+](=O)[O-])ccc2N2CC(C)OC(C)C2)cc1 (stereo unspecified)	ALDH1A1 inh inconclusive
COC(=O)c1ccc(C(NC(=O)OCc2ccccc2)/C(=C/[C@@H](C)C(=O)NCc2ccc(OC)c(OC)c2)c2cccnc2)cc1 (stereo partly specified)	none (no result: PNC inhibitor)
Cc1c(NC(=O)COC(=O)CCC(=O)c2ccc(Cl)cc2)c(=O)n(-c2ccccc2)n1C	none (no result: HPGD block, PNC inhibitor)
Cc1ccc(-c2noc(C3CCCN(C(=O)c4ccccc4)C3)n2)o1 (stereo unspecified)	ALDH1A1 inh 14µM
COCC(C)n1c(C)cc(C(=O)COC(=O)C2=NN(c3ccccc3)C(=O)CC2)c1C (stereo unspecified)	none (no result: HPGD block, PNC inhibitor)
COc1ccc(NC(=O)c2nn(C)cc2[N+](=O)[O-])cc1	none (no result: HPGD block, PNC inhibitor)
CCOC(=O)N/N=C\c1ccc(-c2cccc(C(F)(F)F)c2)o1	none (no result: HPGD block, PNC inhibitor)
Cc1ccc(/C=C/c2ccc(=O)n(Cc3ccccc3Cl)n2)cc1	ALDH1A1 inh inconclusive, HPGD block inconclusive
CCOc1ccc2nc(NC(=O)CCC(=O)c3cccs3)sc2c1	PNC inhibitor inconclusive
O=C(CNS(=O)(=O)c1ccccc1)Nc1ccc2c(c1)OCO2	none (no result: HPGD block, PNC inhibitor)
CC(C)NC(=O)c1noc2cc([N+](=O)[O-])ccc12	none
O=C(NCc1ccc2c(c1)OCO2)C1CC(c2cccc(Br)c2)=NO1 (stereo unspecified)	none
Cc1ccc(/C([O-])=C(/C(=S)NCCN2CCOCC2)[n+]2ccccc2)cc1[N+](=O)[O-]	ALDH1A1 inh 22µM (no result: HPGD block, PNC inhibitor)
COc1ccc([N+](=O)[O-])cc1NC(=O)Cc1ccccc1Cl	PNC inhibitor inconclusive
CSc1ccc(OC2CCCCC2NS(=O)(=O)c2ccccc2)cc1 (stereo unspecified)	ALDH1A1 inh 1.3µM
COCCN1C(=O)N[C@@H](c2ccco2)C(C(C)=O)=C1C	none
C/C(=C\C(=O)c1ccccc1)Nc1ccc(O)cc1	none
O=C(Cn1c(=O)oc2cc(S(=O)(=O)N3CCCC3)ccc21)NCc1ccccn1	ALDH1A1 inh 18µM, PNC inhibitor inconclusive
O=C(N/N=C/C=C/c1ccccc1)c1n[nH]c2c1CCC2	PNC inhibitor -98
O=C(CCCOc1ccccc1)Nc1ccc(S(=O)(=O)N2CCOCC2)cc1	none
CCOc1cc(N2CCCC2)ccc1[N+](=O)[O-]	none
FC(F)(F)c1cccc(Cn2nnnc2-c2cc(Cl)cc(Cl)c2)c1	none
CCN1C(C)=C(C)S/C1=C1\SC(=S)N(N)C1=O	ALDH1A1 inh 20µM (no result: HPGD block, PNC inhibitor)
COC(=O)c1ccccc1NC(=S)NC(=O)c1cccc2ccccc12	ALDH1A1 inh 10µM
O=C(COC(=O)c1cccc(Cl)c1Cl)NCCN1C(=O)CSC1=O	none
NS(=O)(=O)c1ccc2ccccc2c1	none (no result: HPGD block, PNC inhibitor)
N#C/C(=C\C=C\c1ccccc1)C(=O)NCc1cccnc1	none (no result: HPGD block, PNC inhibitor)
COc1ccc(OCC(=O)Sc2ccc(C)cc2)cc1	ALDH1A1 inh inconclusive, HPGD block 14µM
S=c1[nH]nc(C23CC4CC(CC(C4)C2)C3)n1Cc1ccco1	ALDH1A1 inh inconclusive
C/C(=N\O)c1cc(Cl)ccc1O	none (no result: HPGD block, PNC inhibitor)
O=C(Cc1ccc(F)cc1)Nc1cccc(-c2cn3c(n2)SCC3)c1	none (no result: HPGD block, PNC inhibitor)
COC(=O)C1=C2SC(C)C(=O)N2C(N)=C(C#N)C1c1ccc(OC)c(OC)c1 (stereo unspecified)	ALDH1A1 inh 12.6µM, HPGD block inconclusive
CCCOCC(C)O (stereo unspecified)	none (no result: PNC inhibitor)
Cn1cnnc1SCC(=O)c1ccc2c(c1)OCO2	none
CC(O)CNCc1ccc(-c2ccccc2)cc1 (stereo unspecified)	none
COc1cc(C(=O)c2nccc3cc(OC)c(OC)cc23)c([N+](=O)[O-])cc1OC	none (no result: HPGD block, PNC inhibitor)
O=[N+]([O-])c1cccc(-c2ccc(SCc3cccnc3)nn2)c1	none (no result: HPGD block, PNC inhibitor)
COC(=O)c1cc(=O)n(CCc2ccc(OC)c(OC)c2)c(=Nc2ccc(F)c(Cl)c2)s1	none
CCOCCCNCC(=O)Nc1ccccc1N1CCOCC1	ALDH1A1 inh inconclusive
CC1=C/C(=N\NC(=O)c2ccc(O)cc2)CC1	none (no result: HPGD block)
CCCOC(=O)c1c(NC(=O)C2C3C=CC(C3)C2C(=O)O)sc2c1CCC(C)C2 (stereo unspecified)	ALDH1A1 inh 10µM (no result: HPGD block, PNC inhibitor)
COc1ccc(NS(=O)(=O)c2cc(NC(=O)c3nc4nc(C)cc(C)n4n3)ccc2C)cc1	none (no result: HPGD block, PNC inhibitor)
CCOC(=O)Cc1csc(NC(=O)C2CCCN(S(=O)(=O)c3cnc[nH]3)C2)n1 (stereo unspecified)	none
CCOC(=O)CNC(=O)CSc1nnc(SCC(=O)NCC(=O)OCC)s1	ALDH1A1 inh 0.25µM, HPGD block inconclusive
Cc1nc(CS(=O)(=O)c2ccc(Cl)cc2)cc(Sc2ccccc2Cl)n1	ALDH1A1 inh inconclusive, PNC inhibitor inconclusive
O=C1C(SCCO)=C(SCCO)C(=O)c2ccccc21	ALDH1A1 inh 18µM, HPGD block 2.8µM! (no result: PNC inhibitor)
CN(C)S(=O)(=O)Nc1ccc2c(c1)Cc1ccccc1-2	HPGD block 14µM
O=C(COC(=O)Cc1ccccc1[N+](=O)[O-])NCc1ccccc1Cl	ALDH1A1 inh inconclusive
O=C(CCSc1nc(-c2ccco2)cc(C(F)(F)F)n1)N1CCCc2ccccc21	ALDH1A1 inh 18µM, HPGD block inconclusive, PNC inhibitor inconclusive
COc1cccc(/C=N/NC(=O)c2nc(-c3ccccc3)cc(-c3ccccc3)n2)c1O	ALDH1A1 inh inconclusive, PNC inhibitor inconclusive
Cc1cccn2c(=O)c(/C=C(\C#N)C(=O)NCc3ccco3)c(N3CCC(C(N)=O)CC3)nc12	ALDH1A1 inh inconclusive
CCOCCCNC(=O)c1ccc2c(c1)OCO2	HPGD block 14µM
CCc1ccc(C(=O)Nc2ccc(S(=O)(=O)Nc3nc(C)cc(C)n3)cc2)o1	ALDH1A1 inh inconclusive, PNC inhibitor -107
CCOC(=O)N1CCN(C(=O)c2cc3sccc3n2C)CC1	PNC inhibitor inconclusive
COc1ccc(CNC(=O)COC(=O)c2ccccn2)cc1	ALDH1A1 inh 25µM (no result: HPGD block, PNC inhibitor)
CC(C)(C)C(=O)Nc1nc2c(s1)CN(Cc1ccccc1)CC2	ALDH1A1 inh 31.6µM (no result: HPGD block, PNC inhibitor)
CN(C)S(=O)(=O)c1ccc(N2CCCC2)c(C(=O)N2CCN(c3ccc([N+](=O)[O-])cc3)CC2)c1	ALDH1A1 inh 14µM (no result: HPGD block, PNC inhibitor)
COc1ccc(Nc2ncnc3ccccc23)c(OC)c1	ALDH1A1 inh 10µM, HPGD block inconclusive
CCCC(=O)N1CCCC(c2nc(-c3cccc(OC)c3)no2)C1 (stereo unspecified)	none (no result: HPGD block, PNC inhibitor)

Source: PubChem
